Laboratory results published in PubChem BioAssay AID1030 (National Center for Advancing Translational Sciences (NCATS), 2008).
Hit rate of the full screen: of about 220,000 compounds, about 16,000 (7.3%) were called active. About 25% were inconclusive and are not listed. What follows is part of a selection rich in actives, with near analogues and random picks from the rest. A number with no mark means an inactive call. Calls come from the whole dose curve; as a rule, active = well fitted inhibition curve with a large enough effect (not every such curve was filed as active); inconclusive = small, poorly fitted or top-dose-only effect, or another doubt; inactive = no such curve, though single readings can be large or run the other way.

Target: Aldehyde dehydrogenase 1A1 (Homo sapiens) (UniProt P00352)
Sequence (P00352 whole entry, looked up): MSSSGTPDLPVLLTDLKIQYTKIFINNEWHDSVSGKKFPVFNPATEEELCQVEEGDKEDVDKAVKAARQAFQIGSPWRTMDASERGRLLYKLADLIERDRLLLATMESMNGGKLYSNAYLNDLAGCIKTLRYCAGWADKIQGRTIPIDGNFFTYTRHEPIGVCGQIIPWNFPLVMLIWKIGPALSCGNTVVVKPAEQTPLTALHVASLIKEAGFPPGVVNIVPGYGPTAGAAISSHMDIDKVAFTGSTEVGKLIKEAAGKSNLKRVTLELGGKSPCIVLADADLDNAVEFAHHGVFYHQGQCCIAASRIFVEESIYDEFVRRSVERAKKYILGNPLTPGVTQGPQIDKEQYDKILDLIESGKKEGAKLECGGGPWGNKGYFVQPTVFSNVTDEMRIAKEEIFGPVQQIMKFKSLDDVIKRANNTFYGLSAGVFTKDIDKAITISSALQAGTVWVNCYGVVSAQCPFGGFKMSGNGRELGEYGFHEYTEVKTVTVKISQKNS
Test: qHTS Assay for Inhibitors of Aldehyde Dehydrogenase 1 (ALDH1A1);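 for activity, negative = inhibition: plate controls were no enzyme wells and a reference inhibitor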
Conditions: Purified ALDH1A1, NADH fluorescence, propionaldehyde substrate; series mostly up to 75.3 µM; activity, negative = inhibition: at the top concentration
Potency is the fitted concentration of half-maximal effect.

Row | Compound | activity, negative = inhibition [%] | Potency
1 | CC(=O)NC1=NN(C(C)=O)C(C)(CCS(=O)(=O)c2ccc(Cl)c(Cl)c2)S1 (stereo not drawn) | -5.25 | –
2 | O=C(Cc1ccccc1)NNS(=O)(=O)c1ccc([N+](=O)[O-])cc1 | 15.8 | –
3 | Clc1ccc(-c2csc(-c3ccncc3)n2)cc1 | -2.8 | –
4 | Cc1nn(Cc2ccc(Cl)cc2)c(Cl)c1/C=N/NC(=O)CNc1ccccc1F | 21.3 | –
5 | Cn1c(=O)c2c(nc(SCC(=O)Nc3ccccc3N3CCCCC3)n2C)n(C)c1=O | -12.6 | –
6 | COc1ccc(CNc2c(CO)cnc3c2cnn3C)cc1 | -13.3 | –
7 | Cc1c(CCC(=O)O)c(=O)oc2cc3occ(-c4ccccc4)c3cc12 | 2.47 | –
8 | CCOC(=O)C1=C(C)NC(=O)N(C(C)=O)C1c1ccc(Cl)cc1 (stereo not drawn) | -0.324 | –
9 | CCc1c(-c2ccccc2)nc(N)c(C#N)c1-c1cccs1 | -1.42 | –
10 | COCC1CCCN(Cc2nc(-c3ccc4c(c3)OCO4)no2)C1 (stereo not drawn) | 4.51 | –
11 | Cc1cc2c(cc1C)[n+](C)cn2CC(O)COCC1CC=CCC1 (stereo not drawn) | -2.51 | –
12 | Cc1ccc(SCc2cc(=O)[nH]c(N3CCCCC3)n2)cc1 | 3.1 | –
13 | CCNC(=S)NNC(=O)c1ccc2ncccc2c1 | -2.18 | –
14 | CCc1nc2ccccc2c(C(=O)OC2CCCCC2=O)c1C (stereo not drawn) | 0.702 | –
15 | Cc1ccccc1-n1c(C)cc(/C=C2\NC(=O)NC2=O)c1C | 0.873 | –
16 | O=C(Nc1cccnc1)c1ccc(Cl)c([N+](=O)[O-])c1 | 6.15 | –
17 | O=C(NNC1=C(C(=O)C(F)(F)F)CCC1)c1ccncc1 | -7.96 | –
18 | CCOC(=O)CN(C)Cc1c[nH]c2ccccc12 | – | 22.4 µM (active)
19 | O=[N+]([O-])c1ccccc1Nc1ccc(O)cc1 | -3.44 | –
20 | Cc1ccc(OC(=O)c2cc3ccccc3o2)cc1 | -11 | –
21 | O=C(Cn1cc(C(F)(F)F)ccc1=O)N/N=C/c1ccc(Cl)cc1Cl | 2.83 | –
22 | Cc1ccc(Nc2cc(=O)n(C3CCCCC3)c(=O)[nH]2)cc1C | – | 1 µM (active)
23 | Cc1ccccc1CC1(CO)CCCN(C(=O)c2cc(-c3ccccc3)no2)C1 (stereo not drawn) | 6.3 | –

Row | Compound | activity, negative = inhibition [%] | Potency
24 | CCOC(=O)C1CCCN(C(=O)COc2ccc(N(C)S(=O)(=O)c3ccc(C)cc3)cc2)C1 (stereo not drawn) | -3.05 | –
25 | CCOC(=O)c1ccc(NC(=S)N2CCCC2)cc1 | -15.1 | –
26 | O=C(C1CCCN1S(=O)(=O)c1ccc(Br)cc1)N1CCOCC1 (stereo not drawn) | 1.94 | –
27 | COC(=O)C1=C(N)Oc2c(oc(CO)cc2=O)C1c1c(F)cccc1Cl (stereo not drawn) | 4.29 | –
28 | Cc1ccc(NS(=O)(=O)c2cccs2)cc1S(=O)(=O)N1CCCCCC1 | -8.54 | –
29 | Cc1cc(C)cc(NC(=S)NCc2ccc(F)cc2)c1 | -1.59 | –
30 | Cc1ccc(-c2noc(CSc3nnc(-c4cccs4)n3C)n2)cc1 | -10.9 | –
31 | Cc1nn(C(=O)c2ccoc2C)c(N)c1-c1ccccc1 | 1.61 | –
32 | Cc1ccc(C(c2nnnn2C(C)(C)C)N2CCc3ccccc3C2)cc1 (stereo not drawn) | 5.23 | –
33 | CCc1nc2oc3ccccc3c(=O)c2c(=O)n1Cc1ccc(OC)cc1 | 8.05 | –
34 | CCOC(=O)C1=C(O)CSC1=Nc1cccc(Cl)c1 | 3.32 | –
35 | CC1=C2[C@@H](O)[C@H]([C@@H](C)C(=O)NCCC(C)C)CC[C@@]2(C)C=CC1=O | 3.98 | –
36 | CC(=O)N1CCN(S(=O)(=O)c2cccc(C(=O)NC3CCC(C)CC3)c2)CC1 (stereo not drawn) | -8.41 | –
37 | O=C(NCCc1ccco1)c1nn(Cc2ccccc2)c(=O)c2ccccc12 | – | 17.8 µM (active)
38 | O=C(N/N=C/c1ccc2c(c1)OCO2)C(=O)N1CCCC1 | 14.1 | –
39 | COc1cccc(-n2c(=O)c3c(C)c(C(=O)N(C)C)sc3n(CC(=O)NCCc3ccc(OC)c(OC)c3)c2=O)c1 | 7.95 | –
40 | CS(=O)(=O)n1nc(-c2ccco2)nc1N | -2.53 | –
41 | COc1cccc(NC(=O)CN(C)S(=O)(=O)c2ccc(C)cc2)c1 | -2.08 | –
42 | O=S(=O)(Cc1ccccc1)c1nc2ccccc2n1Cc1ccccn1 | 2.81 | –
43 | Cc1cccc(OCC(=O)NC(=S)Nc2ccccc2N2CCOCC2)c1 | -11.4 | –
44 | CC(C)OC(=O)Cn1nc(C(F)(F)F)c2c1CCCC2 | -4.53 | –
45 | O=C(Cc1ccc2c(c1)CCCC2)Nc1ccccc1Cl | – | 12.6 µM (active)
46 | CC1(C)CC(=O)C(N=Nc2c(F)cccc2F)=C(O)C1 | – | 12.6 µM (active)

Row | Compound | activity, negative = inhibition [%] | Potency
47 | Cc1cc(C)cc(N(CC(=O)NCCSCc2ccco2)S(C)(=O)=O)c1 | -2.35 | –
48 | CC(=O)Nc1ccc(OCCC[n+]2cccc(C(=O)[O-])c2)cc1 | -5.74 | –
49 | Cc1ccccc1CCN(CC(=O)NC1CCCCC1)C(=O)c1csnn1 | -5.44 | –
50 | COC(=O)c1nc(NC(=O)c2ccc(F)cc2)n[nH]1 | 7.95 | –
51 | S=c1[nH]nc2c3c4c(sc3ncn12)CCCC4 | – | 25.1 µM (active)
52 | O=C(CSc1ncn[nH]1)Nc1nsc(-c2ccccc2)n1 | 4.35 | –
53 | Cc1ccc(/C=C(\C#N)C(=O)Nc2cccc3ncccc23)o1 | – | 8.91 µM (active)
54 | C=CCn1c(COc2ccccc2)nnc1SCC(=O)NCC(=O)OCC | 8.67 | –
55 | CN1CCN(c2ccc(S(=O)(=O)Nc3ccccc3)cc2[N+](=O)[O-])CC1 | -5.79 | –
56 | O=C(CSc1ncn[nH]1)Nc1ccnc2ccccc12 | – | 22.4 µM (active)
57 | O=C(CSCc1ccc(Cl)cc1)N1CCCCC1 | – | 11.2 µM (active)
58 | CCCC(=O)Nc1ccc2c(c1)nc1n2CCSC1 | – | 25.1 µM (active)
59 | COc1cc(CC(=O)N/N=C/c2ccccc2)c([N+](=O)[O-])cc1OC | -4.67 | –
60 | CCOC(=O)C1=C(CN2CCc3ccccc32)NC(=O)NC1c1ccc(Cl)cc1 (stereo not drawn) | – | 25.1 µM (active)
61 | CCc1ccccc1NC(=O)CSc1nnc(-c2ccncc2)o1 | -0.724 | –
62 | COc1ccc(S(=O)(=O)Nc2ccc(S(=O)(=O)N3CCCCC3)cc2)cc1OC | – | 0.562 µM (active)
63 | Cc1nnsc1C(=O)N/N=C/c1cccc(C(F)(F)F)c1 | 4.63 | –
64 | C=CCOCCN(C)C1=NS(=O)(=O)c2ccccc21 | 11.4 | –
65 | Cc1c(NC(=S)NCc2ccc(F)cc2)cccc1[N+](=O)[O-] | – | 31.6 µM (active)
66 | COc1cccc(OC)c1C(=O)Nc1ccc(N2CCCCC2)cc1 | -1.34 | –
67 | CCCCCC1CCC(c2nnc(SCC(C)=O)o2)CC1 (stereo not drawn) | -4.68 | –
68 | Cc1ccc(C2=NN(C(=O)COc3ncnc4ccccc34)C(c3ccco3)C2)cc1 (stereo not drawn) | 5.79 | –
